From PubChem BioAssay (Tox21)
Inconclusive results are not listed. A number with no mark means an inactive call. Calls of active or inactive are those of the source. The call rests on the fitted dose curve; in most records, active means well fitted inhibition curve with a large enough effect in the repeat runs; inconclusive means weak or mixed curves; inactive means flat fitted curve, though single readings scatter.
On the % scale 0 is the no-effect control and ±100 the full control effect.

Each compound was assayed against Luciferin 4-monooxygenase (Photinus pyralis) (UniProt P08659) (assay: qHTS assay to identify small molecule inhibitors of firefly luciferase (AID 1224835; further: nearly all actives have a fitted effect of over 25% in size)). Settings: purified P. pyralis luciferase, luminescence inhibition; series mostly up to 115 µM; activity change, negative = inhibition: at the top concentration.
Luciferin 4-monooxygenase (Photinus pyralis), sequence (P08659 whole entry, looked up): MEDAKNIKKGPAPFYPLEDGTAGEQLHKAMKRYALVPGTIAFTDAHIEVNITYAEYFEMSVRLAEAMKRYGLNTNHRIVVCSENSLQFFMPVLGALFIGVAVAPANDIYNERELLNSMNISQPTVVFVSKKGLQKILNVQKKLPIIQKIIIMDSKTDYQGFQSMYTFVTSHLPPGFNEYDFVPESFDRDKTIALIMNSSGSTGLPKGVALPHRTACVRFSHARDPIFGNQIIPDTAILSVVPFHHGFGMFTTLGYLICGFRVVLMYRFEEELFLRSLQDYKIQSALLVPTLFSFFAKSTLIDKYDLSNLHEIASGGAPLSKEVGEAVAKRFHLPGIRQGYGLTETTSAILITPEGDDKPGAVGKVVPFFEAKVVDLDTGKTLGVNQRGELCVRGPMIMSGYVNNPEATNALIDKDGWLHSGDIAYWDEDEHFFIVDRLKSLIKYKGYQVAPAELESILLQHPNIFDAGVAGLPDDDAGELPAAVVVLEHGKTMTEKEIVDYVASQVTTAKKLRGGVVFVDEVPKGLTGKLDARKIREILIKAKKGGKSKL
Text: U.S. Tox21 Program National Center for Advancing Translational Sciences [NCATS] NIH Chemical Genomics Center [NCGC] U.S. Environmental Protection Agency [EPA] National Institutes of Environmental Health Sciences [NIEHS] National Toxicology Program [NTP] U.S. Food and Drug Administration [FDA] Tox21 Assay Overview: Firefly (Photinus pyralis) luciferase is one of the most commonly used transcriptional reporters. Firefly luciferase reporter-gene assays are generally considered one of the most sensitive assay types (Wood, 1995; Wood, 1998). However, it was initially observed, in 1991, by Thompson et al., that compounds that resemble the substrates of firefly luciferase (FLuc) can act as competitive inhibitors of the enzyme, and that these compounds, upon interaction with luciferase in the cell, can actually stabilize the protein and increase its half-life. Previous profiling work by other groups to determine the prevalence of compounds that affect FLuc enzymatic activity (PubChem AID 411) identified that ~3% of the MLSMR library (then at ~72K) inhibited FLuc. […] Thus the Tox21 10K library is profiled for activity against FLuc using a biochemical assay of purified FLuc and KM concentrations of FLuc substrates (D-luciferin and ATP).
These assay plates were then treated with 23nL of compound or DMSO using a Kalypsys pin tool, which allows for delivery of a 6-point interplate titration of each compound to the assay plate (quantitative HTS.) 1 uL of firefly luciferase mix (containing 50 mM Tris acetate, pH 7.6, 0.04 uM P. pyralis luciferase, 0.01% Tween, 0.05% BSA and dH2O) was then delivered by FRD to each well. Luciferase activity was then measured using a ViewLux CCD imager.
For `CC(C)OC(=S)S`, the “activity change, negative = inhibition” value was -12.9%.
For `Cc1cc(SCc2sc(-c3ccc(C(F)(F)F)c(F)c3)nc2C)ccc1OCC(=O)O`, the Potency was 44.8 µM (active).
For `CCCCCCCCCCCCCCCCCCn1cc[n+](C)c1`, the “activity change, negative = inhibition” value was 1.39%.
With `CCc1cc(C)cc(CC)c1-c1c(OC(=O)C(C)(C)C)n2n(c1=O)CCOCC2` the “activity change, negative = inhibition” value was 0.257%.
`COP(=O)(CCC(=O)NCO)OC` was tested, and the “activity change, negative = inhibition” value was -3.72%.
`CCCN(CCC)CCc1c[nH]c2ccccc12` was tested, and the “activity change, negative = inhibition” value was -0.748%.
In the case of `CCOCCOC(C)=O`, the “activity change, negative = inhibition” value is reported as 2.47%.
For `COc1cccc(C(=O)CCN[C@@H](C)[C@H](O)c2ccccc2)c1`, the “activity change, negative = inhibition” value was -2.45% [at 52.9 µM].
In the case of `CN(C)CCc1c[nH]c2ccc(O)cc12`, the “activity change, negative = inhibition” value is reported as -3.91%.
With `C[C@@H]1O[C@@H](O[C@H]2C[C@@H](O)[C@]3(CO)[C@H]4[C@H](O)C[C@]5(C)[C@@H](C6=CC(=O)OC6)CC[C@]5(O)[C@@H]4CC[C@]3(O)C2)[C@H](O)[C@H](O)[C@H]1O` the Potency was “inactive”.
`Cc1cc(C(F)(C(F)(F)F)C(F)(F)F)ccc1NC(=O)c1cccc(I)c1C(=O)NC(C)(C)CS(C)(=O)=O` was tested, and the “activity change, negative = inhibition” value was 6.51% [at 52.9 µM].
In the case of `N#CNC#N`, the “activity change, negative = inhibition” value is reported as 2.98%.
In the case of `O=C(O)COc1nc(Cl)c(Cl)cc1Cl`, the “activity change, negative = inhibition” value is reported as 0.837%.
With `N#CCCO` the “activity change, negative = inhibition” value was 0.632%.
`Clc1ccc(C(Cl)(Cl)Cl)c(Cl)c1` was tested, and the “activity change, negative = inhibition” value was -2.65%.
`Fc1cccc(Cl)c1CCl` was tested, and the “activity change, negative = inhibition” value was -1.37%.
With `BrC(Br)Br` the “activity change, negative = inhibition” value was 0.922%.
For `C[C@@H](Oc1ccc(Cl)cc1Cl)C(=O)O`, the “activity change, negative = inhibition” value was -1.57%.
For `O=C(CCl)C(Cl)Cl`, the “activity change, negative = inhibition” value was 3.28%.
With `CCC(C)(C)C(=O)OC1=C(c2ccc(Cl)cc2Cl)C(=O)OC12CCCCC2` the Potency was 31.7 µM (active).
In the case of `CCCCOP(=O)(CCCC)OCCCC`, the “activity change, negative = inhibition” value is reported as -1.67%.
`Clc1ccc(C(c2ccc(Cl)cc2)C(Cl)(Cl)Cl)cc1` was tested, and the Potency was “inactive”.
In the case of `Oc1ccc2ccc3cccc4ccc1c2c34`, the Potency is reported as 79.6 µM (active).
`O=c1c(C2CC(c3ccc(-c4ccc(Br)cc4)cc3)Cc3ccccc32)c(O)sc2ccccc12` (stereo not given) was tested, and the “activity change, negative = inhibition” value was 0.241% [at 52.9 µM].
In the case of `N#CCCSCCC#N`, the “activity change, negative = inhibition” value is reported as 5.28%.
`C=COCCCl` was tested, and the “activity change, negative = inhibition” value was -0.755%.
`[Hg+2].[I-].[I-]` was tested, and the Potency was 4.48 µM (active).
`O=C/C(Cl)=C(/Cl)C(=O)O` was tested, and the Potency was “inactive”.
In the case of `Oc1c(Cl)c(Cl)cc(Cl)c1Cl`, the Potency is reported as 87 µM (active).
For `OC(c1ccc(Cl)cc1)(c1ccc(Cl)cc1)C(Cl)(Cl)Cl`, the “activity change, negative = inhibition” value was -4.07%.
With `CCC(C)c1cc(C(C)(C)C)cc(-n2nc3ccccc3n2)c1O` (stereo not given) the “activity change, negative = inhibition” value was 4.55% [at 52.9 µM].
For `NC(=O)c1ccc(N)nc1`, the “activity change, negative = inhibition” value was -0.994%.
`Nc1c(Oc2ccccc2)cc(O)c2c1C(=O)c1ccccc1C2=O` was tested, and the Potency was 3.09 µM (active).
For `Clc1ccc(CCC(Cn2ccnc2)Sc2c(Cl)cccc2Cl)cc1` (stereo not given), the “activity change, negative = inhibition” value was 6.61% [at 52.9 µM].
`Cc1cccc(OP(=O)(Oc2cccc(C)c2)Oc2cccc(C)c2)c1` was tested, and the “activity change, negative = inhibition” value was 3.48%.
With `Cl/C=C\CCl` the “activity change, negative = inhibition” value was 4.12%.
With `CN(CCCC(O)c1cccnc1)N=O` (stereo not given) the “activity change, negative = inhibition” value was 0.0531%.
`CC(C)(c1ccc(O)c(-c2ccccc2)c1)c1ccc(O)c(-c2ccccc2)c1` was tested, and the “activity change, negative = inhibition” value was -3.06%.
In the case of `Oc1ccc(C2(c3ccc(O)cc3)c3ccccc3-c3ccccc32)cc1`, the “activity change, negative = inhibition” value is reported as 1.15%.
With `Clc1ccc(C(c2ccccc2Cl)C(Cl)(Cl)Cl)cc1` (stereo not given) the Potency was “inactive”.
